# Source: PubChem BioAssay
# Calls of active or inactive are those of the source.
# What was measured:
# [1] = biological target: Albumin (Bos taurus) (UniProt P02769); experiment: bovine serum albumin binders on microarray, profiling panel, artefact control for SMM control protein annotation, biochemical, small-molecule microarray, Alexa647 label, 635/667 nm fluorescence (AID 1118); details: BSA-A647 binding, fluorescence 635 nm, higher = more signal;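 further: score merges 667 nm emission intensity and signal-to-noise per printed compound spot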
# [2] = small-molecule microarray binders of probe aXIP, primary screen, biochemical, NeuroSMM set, 635/667 nm fluorescence (AID 1119); details: higher = more signal, called active from +8 up or from −8 down;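 further: probe is the protein aXip251-270 applied at 1 µg/mL to compound-printed slides; binding of probe to printed compounds measured as 667 nm fluorescence plus signal to noise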
# [3] = small-molecule binders of probe aNOTCH3, primary screen, biochemical, small-molecule microarray, 635/667 nm fluorescence (AID 1120); details: higher = more signal;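 further: probe is a biotin-tagged antibody raised against NOTCH3 rather than NOTCH3 protein; score merges spot fluorescence near 667 nm with spot signal to noise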
# [4] = small-molecule binders of probe aNOTCH2, primary screen, biochemical, small-molecule microarray, 635/667 nm fluorescence (AID 1121); details: higher = more signal;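 further: score merges feature fluorescence read at 667 nm with its signal to noise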
# [5] = biological target: Carbonic anhydrase 2 (Homo sapiens) (UniProt P00918); experiment: CAII small-molecule binders, profiling panel, biochemical, small-molecule microarray, Alexa647-labelled CAII (AID 1122); details: CAII-A647 binding fluorescence, higher = more signal
# [6] = COS7 lysate on small-molecule microarray, probe aHis, 635 nm (AID 1123); details: COS7 cell lysate, fluorescence, higher = more signal;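 further: z-score combines 667nm fluorescence intensity with signal-to-noise per printed compound spot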
# [7] = compound binding in COS7 lysate, probe aLAP1, primary screen, cell lysate, small-molecule microarray (AID 1124); details: probe aLAP1, fluorescence, higher = more signal;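 further: lysate comes from COS7 cells expressing LAP1 and is applied at 0.3 µg/mL; score merges spot fluorescence near 667 nm with signal-to-noise over triplicate slides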
# [8] = system: Sam68 (KHDRBS1); experiment: Sam68 small-molecule binders, primary screen, biochemical, small-molecule microarray, 635 nm fluorescence (AID 1125); details: small-molecule microarray binding, higher = more signal;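 further: score merges 667 nm channel intensity with signal to noise over triplicate slides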
# [9] = system: Chordin-like protein 2 (CHRDL2); experiment: CHRDL2 small-molecule binders, primary screen, biochemical, small-molecule microarray, 635 nm fluorescence (AID 1126); details: small-molecule microarray binding, fluorescence 635 nm; higher = more signal;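 further: printed compound slides probed with Chrdl2 protein at 4 µg/mL for 1 h at 4 C; score merges 667 nm emission intensity with signal to noise over three replicate slides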
# [10] = biological target: Concanavalin-A (Canavalia ensiformis) (UniProt P02866); experiment: ConA small-molecule binders, primary screen, artefact control for SMM control protein annotation, biochemical, small-molecule microarray, Alexa647 label, 635 nm (AID 1127); details: ConA-A647 binding fluorescence, higher = more signal;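 further: z combines 667 nm emission intensity with signal-to-noise across three replicate slides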
# [11] = anti-His antibody binders, primary screen, artefact control for SMM control protein annotation, biochemical, small-molecule microarray, 635 nm fluorescence (AID 1128); details: anti-His Alexa647 antibody binding, higher = more signal;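 further: score merges feature fluorescence with signal-to-noise for each printed compound spot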
# [12] = system: Human papillomavirus type 1a E7 protein (residues 1-88); experiment: HPV1a E7 small-molecule binders, primary screen, biochemical, small-molecule microarray, residues 1-88, 635 nm (AID 1129); details: small-molecule microarray binding, fluorescence 635 nm; higher = more signal
# [13] = biological target: Focal adhesion kinase 1 (Homo sapiens) (UniProt Q05397); experiment: small-molecule microarray binders of FAK, primary screen, biochemical, 635/667 nm fluorescence, BSA, DTT (AID 1130); details: PTK2 binding, 635 nm fluorescence, higher = more signal;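 further: composite of spot emission at 667 nm and signal to noise over triplicate slides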
# [14] = system: Fibrinogen (Alexa647-labelled); experiment: fibrinogen binders on compound microarrays, profiling panel, artefact control for SMM control-protein annotation, biochemical, small-molecule microarray, 635/667 nm fluorescence (AID 1131); details: fibrinogen-A647 binding fluorescence, higher = more signal;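 further: z-score merges 667 nm fluorescence with per-spot signal-to-noise over triplicate slides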
# [15] = biological target: Follistatin (Homo sapiens) (UniProt P19883); experiment: follistatin binders on small-molecule microarrays, primary screen, biochemical, small-molecule microarray, 635/667 nm fluorescence (AID 1132); details: FST binding, 635 nm fluorescence, higher = more signal
# [16] = biological target: Fibroblast growth factor 2 (Homo sapiens) (UniProt P09038); experiment: FGF2 binders on small-molecule microarrays, primary screen, biochemical, small-molecule microarray, 635/667 nm fluorescence (AID 1133); details: small-molecule microarray binding, FGF2, fluorescence 635/667; higher = more signal
# [17] = mitochondrial membrane potential change in A549 cells, profiling panel, cell-based, JC-1 fluorescence, basal, 24 h, 100 nL (AID 1138); details: higher = more signal;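 further: A549 lung adenocarcinoma cells under basal conditions with no added stimulus; test concentration not given here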
# [18] = system: Lefty1; experiment: Lefty1 binders on small-molecule microarrays, primary screen, biochemical, small-molecule microarray, 635/667 nm fluorescence (AID 1139); details: small-molecule microarray binding, fluorescence 635/667; higher = more signal
# [19] = system: wheat germ agglutinin (Triticum aestivum), Alexa647-labelled; experiment: wheat germ agglutinin binders on compound microarrays, profiling panel, artefact control for SMM control-protein annotation, biochemical, small-molecule microarray, 635/667 nm fluorescence (AID 1140); details: WGA-A647 binding, 635 nm fluorescence, higher = more signal;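 further: score merges 667 nm feature emission with signal to noise over triplicate slides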
# [20] = biological target: Luciferin 4-monooxygenase (Photinus pyralis) (UniProt P08659); experiment: firefly luciferase enzyme inhibitors, primary screen, biochemical, luminescence, purified enzyme, 2006 set (AID 1141); details: SteadyGlo luminescence, 30 min, higher = more signal, called active from +8 up or from −8 down;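 further: cell-free assay with purified firefly luciferase at 100 ng per well in PBS; test concentration not given here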
# Sequence of Luciferin 4-monooxygenase (Photinus pyralis) (P08659 whole entry, looked up): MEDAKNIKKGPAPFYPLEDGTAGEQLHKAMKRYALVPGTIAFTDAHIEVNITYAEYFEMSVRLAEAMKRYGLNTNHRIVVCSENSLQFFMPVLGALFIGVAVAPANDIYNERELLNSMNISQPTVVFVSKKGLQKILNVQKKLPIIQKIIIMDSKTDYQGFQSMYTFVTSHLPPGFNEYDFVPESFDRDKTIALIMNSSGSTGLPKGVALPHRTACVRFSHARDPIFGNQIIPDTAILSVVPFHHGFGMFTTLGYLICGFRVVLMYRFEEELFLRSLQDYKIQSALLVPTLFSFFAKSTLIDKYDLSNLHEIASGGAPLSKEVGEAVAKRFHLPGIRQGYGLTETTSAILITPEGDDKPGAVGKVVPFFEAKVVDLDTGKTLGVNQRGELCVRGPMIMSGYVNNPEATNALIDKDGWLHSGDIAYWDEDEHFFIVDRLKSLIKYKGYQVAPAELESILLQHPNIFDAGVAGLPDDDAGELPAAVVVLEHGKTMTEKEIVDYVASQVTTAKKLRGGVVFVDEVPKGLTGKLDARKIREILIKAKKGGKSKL
# Sequence of Follistatin (Homo sapiens) (P19883 whole entry, looked up): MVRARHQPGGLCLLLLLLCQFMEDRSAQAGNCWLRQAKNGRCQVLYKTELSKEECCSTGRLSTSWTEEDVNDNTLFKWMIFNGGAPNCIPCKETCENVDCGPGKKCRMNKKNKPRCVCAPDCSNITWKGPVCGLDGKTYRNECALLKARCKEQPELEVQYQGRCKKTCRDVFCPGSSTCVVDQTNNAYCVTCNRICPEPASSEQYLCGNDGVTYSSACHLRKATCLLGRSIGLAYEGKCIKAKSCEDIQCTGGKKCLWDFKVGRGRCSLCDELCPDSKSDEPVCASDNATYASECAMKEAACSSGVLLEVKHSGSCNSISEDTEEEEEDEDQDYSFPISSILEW
# Sequence of Concanavalin-A (Canavalia ensiformis) (P02866 whole entry, looked up): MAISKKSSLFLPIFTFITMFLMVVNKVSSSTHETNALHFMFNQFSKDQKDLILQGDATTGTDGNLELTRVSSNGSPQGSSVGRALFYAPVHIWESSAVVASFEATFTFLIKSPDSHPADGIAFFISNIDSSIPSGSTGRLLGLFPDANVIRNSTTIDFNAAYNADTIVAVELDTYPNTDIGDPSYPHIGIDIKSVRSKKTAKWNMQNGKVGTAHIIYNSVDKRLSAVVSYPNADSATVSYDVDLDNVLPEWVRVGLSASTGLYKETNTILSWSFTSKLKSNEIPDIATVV
# Sequence of Fibroblast growth factor 2 (Homo sapiens) (P09038 whole entry, looked up): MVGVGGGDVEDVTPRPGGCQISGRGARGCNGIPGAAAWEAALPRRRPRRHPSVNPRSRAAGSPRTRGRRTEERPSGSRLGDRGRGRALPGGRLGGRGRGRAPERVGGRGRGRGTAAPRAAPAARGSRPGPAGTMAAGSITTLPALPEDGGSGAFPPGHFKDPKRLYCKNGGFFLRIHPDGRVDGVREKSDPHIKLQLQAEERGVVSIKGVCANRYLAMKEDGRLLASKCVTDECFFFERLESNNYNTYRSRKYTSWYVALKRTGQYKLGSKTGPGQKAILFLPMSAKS
# Sequence of Focal adhesion kinase 1 (Homo sapiens) (Q05397 whole entry, looked up): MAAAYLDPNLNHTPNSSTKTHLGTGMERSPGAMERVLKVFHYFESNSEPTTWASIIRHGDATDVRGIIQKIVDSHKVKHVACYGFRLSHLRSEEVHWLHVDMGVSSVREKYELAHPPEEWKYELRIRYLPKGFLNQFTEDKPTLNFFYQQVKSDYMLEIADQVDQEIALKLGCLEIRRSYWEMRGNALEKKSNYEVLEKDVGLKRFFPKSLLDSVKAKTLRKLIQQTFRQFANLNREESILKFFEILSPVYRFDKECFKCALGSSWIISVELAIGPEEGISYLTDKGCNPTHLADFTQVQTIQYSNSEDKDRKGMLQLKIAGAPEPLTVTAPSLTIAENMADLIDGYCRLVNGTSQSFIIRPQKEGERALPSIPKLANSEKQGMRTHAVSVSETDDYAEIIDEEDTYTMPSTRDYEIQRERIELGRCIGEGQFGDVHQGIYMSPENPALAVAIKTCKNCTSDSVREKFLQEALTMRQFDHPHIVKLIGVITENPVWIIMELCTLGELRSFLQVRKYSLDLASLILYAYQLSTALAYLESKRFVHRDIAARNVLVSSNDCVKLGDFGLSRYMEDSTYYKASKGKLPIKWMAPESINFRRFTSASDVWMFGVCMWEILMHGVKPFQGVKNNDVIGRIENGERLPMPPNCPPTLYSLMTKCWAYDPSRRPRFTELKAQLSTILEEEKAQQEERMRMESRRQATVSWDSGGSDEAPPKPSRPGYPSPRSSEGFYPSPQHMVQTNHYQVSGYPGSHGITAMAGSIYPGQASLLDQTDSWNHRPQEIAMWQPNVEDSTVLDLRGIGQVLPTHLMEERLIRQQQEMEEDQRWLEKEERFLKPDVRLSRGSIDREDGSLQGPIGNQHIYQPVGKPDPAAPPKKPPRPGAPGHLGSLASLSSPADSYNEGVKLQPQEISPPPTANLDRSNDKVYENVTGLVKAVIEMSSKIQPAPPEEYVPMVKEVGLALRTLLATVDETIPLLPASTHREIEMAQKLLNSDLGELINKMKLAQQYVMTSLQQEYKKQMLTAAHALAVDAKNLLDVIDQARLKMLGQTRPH
# Sequence of Albumin (Bos taurus) (P02769 whole entry, looked up): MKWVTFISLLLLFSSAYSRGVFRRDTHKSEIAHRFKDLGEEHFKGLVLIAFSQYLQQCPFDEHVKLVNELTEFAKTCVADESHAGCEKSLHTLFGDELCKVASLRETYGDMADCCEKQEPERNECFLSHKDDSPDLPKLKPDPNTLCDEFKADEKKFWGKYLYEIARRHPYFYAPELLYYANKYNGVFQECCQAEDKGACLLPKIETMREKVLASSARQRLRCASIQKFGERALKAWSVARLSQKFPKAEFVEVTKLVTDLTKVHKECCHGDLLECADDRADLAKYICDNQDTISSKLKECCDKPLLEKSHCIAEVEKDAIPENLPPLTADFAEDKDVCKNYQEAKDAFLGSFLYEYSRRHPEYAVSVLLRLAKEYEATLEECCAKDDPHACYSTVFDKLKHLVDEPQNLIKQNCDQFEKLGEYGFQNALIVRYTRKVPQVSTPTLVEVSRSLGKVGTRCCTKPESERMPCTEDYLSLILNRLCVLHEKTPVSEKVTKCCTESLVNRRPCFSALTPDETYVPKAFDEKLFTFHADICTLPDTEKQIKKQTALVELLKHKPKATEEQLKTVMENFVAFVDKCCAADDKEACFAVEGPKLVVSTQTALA
SMILES,composite z-score [1],composite Z-score [2],composite z-score [3],composite z-score [4],composite z-score [5],composite z-score [6],composite z-score [7],composite z-score [8],composite z-score [9],composite z-score [10],composite z-score [11],composite z-score [12],composite z-score [13],composite z-score [14],composite z-score [15],composite z-score [16],z-score [17],composite z-score [18],composite z-score [19],z-score [20]
O=C1C2C=CC(C(O)C3CCCCC3)N(Nc3ccccc3F)C2C(=O)N1c1ccccc1 (stereo not given),0.97,0.485 (inactive),0.457,0.252,0.244,2.71,1,1.31,0.426,1.2,1.87,1.23,1.76,1.01,1.17,-0.494,-0.791,0.168,0.682,-1.02 (inactive)
C=CC[C@@]1(C(=O)NCCCOC)N=C(c2ccc(OCCCO)cc2)O[C@@H]1c1ccccc1CN=[N+]=[N-],0.829,0.202 (inactive),0.518,-0.108,0.596,2.61,0.159,1.29,0.0984,1.08,2.86,1.21,0.117,1.01,1.15,0.312,1.7,0.309,0.719,0.645 (inactive)
COc1cccc(C)c1NC(=O)O[C@H]1[C@H](OC(=O)Nc2ccccc2-c2ccccc2)[C@@H](OC(=O)Nc2ccccc2-c2ccccc2)[C@@H](OC)O[C@@H]1CO,0.848,0.694 (inactive),0.668,0.0151,0.712,1.44,0.762,1.3,0.0298,1.02,1,1.25,1.29,1.02,1.27,0.317,-0.158,0.719,0.55,-0.742 (inactive)
CC(C)(C)OC(=O)CC[C@]1(C(N)=O)N=C(c2ccc(OCCCO)cc2)O[C@H]1c1ccccc1N=[N+]=[N-],0.426,0.59 (inactive),0.156,-0.084,0.791,1.61,0.242,0.522,-0.416,0.741,2.8,0.977,0.178,0.746,1.2,0.38,-0.12,-0.512,1.1,-8.33 (active)
C=CC[C@]1(C(N)=O)N=C(c2ccc(OCCCO)cc2)O[C@H]1c1ccccc1N=[N+]=[N-],0.601,1.13 (inactive),0.067,-0.0586,0.79,2.53,0.87,0.994,0.783,0.883,1.98,0.766,-0.336,0.753,1.12,0.812,1.62,-0.0005,0.762,-14.1 (active)
CC(C)c1ccc(NN2C(C(O)C(C)c3ccccc3)C=CC3C(=O)N(c4ccccc4)C(=O)C32)cc1 (stereo not given),1.03,0.304 (inactive),0.578,0.589,0.749,3.34,0.952,1.28,0.306,1.17,1.63,1.17,0.531,0.988,1.2,0.558,-0.864,0.155,1.19,0.222 (inactive)
C=CC[C@H](O)c1ccc(O)c(F)c1,-0.394,0.404 (inactive),-0.849,-0.157,0.828,-0.268,-0.0732,-1.45,-2.24,-1.09,-0.234,-1.35,-0.677,-2.61,-1.28,-0.975,0.414,-0.618,-0.318,-0.857 (inactive)
[N-]=[N+]=Nc1ccccc1C[C@@]1(C(=O)NCc2ccccc2)N=C(c2ccc(OCCCO)cc2)O[C@@H]1c1ccccc1,0.747,0.157 (inactive),0.446,0.309,0.645,1.99,0.692,1.3,0.621,0.775,1.58,1.22,-0.255,0.695,1.47,0.992,0.945,-0.0651,0.626,-1.39 (inactive)
O=C1C[C@@](C(=O)NCC(F)(F)F)(c2ccc([N+](=O)[O-])cc2)[C@@H](c2ccc(CO)cc2I)N1CC12CC3CC(CC(C3)C1)C2,0.506,0.0839 (inactive),-0.056,-0.13,0.517,1.48,1.15,1.29,-0.0117,1.12,1.31,0.722,-0.0231,0.93,0.994,1.34,1.73,1.22,0.249,-0.251 (inactive)
[N-]=[N+]=NCc1ccccc1C[C@]1(C(=O)N2CCCCC2)COC(c2ccc(OCCCO)cc2)=N1,0.744,-0.838 (inactive),-0.159,-0.242,0.375,1.58,-0.44,1.24,0.0846,0.984,1.13,1.07,0.401,0.932,0.687,0.765,2.45,-0.432,0.827,-1.71 (inactive)
COC(=O)[C@@]1(Cc2ccc(F)cc2)[C@H]2c3cc(C(=O)N(C)C)n(Cc4cccc5ccccc45)c3C[C@H]2CN1C(=O)c1ccccc1,0.617,0.0828 (inactive),0.223,0.168,0.86,4.13,0.881,0.343,-0.967,0.162,0.497,1.11,0.705,0.338,0.137,-0.617,0.319,-0.446,0.115,4.74 (inactive)
CCCC1(C(=O)OC)C=C2C(=C(C(C)C)C(=O)C2C)CN1 (stereo not given),0.844,0.382 (inactive),-0.0288,0.0788,0.0703,0.614,0.976,-1.36,-0.454,-0.981,1.76,-1.58,-0.222,-0.727,-0.927,-0.434,0.905,-1.1,-0.116,1.88 (inactive)
CCc1cccc(NC(=O)O[C@H]2[C@H](OC(=O)Nc3ccccc3-c3ccccc3)[C@H](OC(=O)Nc3ccccc3-c3ccccc3)[C@@H](OC)O[C@@H]2CO)c1,0.715,0.814 (inactive),0.122,-0.0273,0.728,2.04,0.0611,1.28,0.478,1.12,0.979,1.21,0.775,1.01,1.36,0.598,-1.35,1.21,0.834,1.09 (inactive)
C=C(CCCC)C(=O)CC[C@@H](OC(C)=O)c1ccc(OCCO)cc1,-0.267,3.19 (inactive),0.15,-0.117,0.628,0.143,1.21,-0.135,0.523,0.397,1.51,-0.161,-0.162,-0.134,1.46,1.4,-0.275,1.69,-0.578,-1.4 (inactive)
C=C(COC)C(=O)CC[C@@H](OC(=O)c1ccccc1-c1ccccc1C(=O)O)c1ccccc1OCCO,-0.597,0.49 (inactive),-0.122,-0.0174,0.531,-0.381,1.67,0.448,0.538,0.0185,0.116,1.15,-0.267,0.599,1.29,1.64,-0.0562,0.922,-0.272,-6.94 (inactive)
COc1ccc([Si](C)(C)[C@H]2[C@H](CC(=O)N3CCC[C@H]3CO)O[C@@]3(C(=O)N(Cc4cccc(N5CCCCC5=O)c4)c4ccccc43)[C@@H]2C)cc1,0.342,0.433 (inactive),-0.318,-0.161,0.462,1.83,0.648,1.31,1.19,1.13,0.999,0.989,0.79,0.732,1.08,1.52,3.51,1.36,0.442,-1.5 (inactive)
CCN1C(=O)C2CC(=O)C3C(CN(S(=O)(=O)c4ccc(C)cc4)C3c3ccc(C)cc3)C2C1=O (stereo not given),0.449,0.37 (inactive),0.0282,-0.108,0.75,2.05,1.11,0.768,-0.99,0.99,1.98,1.18,1.09,-0.38,-0.238,-0.315,0.0148,-0.573,-0.0147,0.12 (inactive)
CCCCCCc1nc(-c2ccc(OC)nc2)c(C)c2c1[Si](C(C)C)(C(C)C)OC2,-0.854,0.268 (inactive),-0.122,-0.12,-0.195,-0.039,-0.459,0.18,0.492,-0.141,0.975,-0.461,0.0484,-0.52,0.553,0.0695,-0.498,0.524,-0.491,0.146 (inactive)
COC(=O)[C@@]1(Cc2ccc(F)cc2)[C@H]2c3cc(C(=O)N4CCCC4)n(Cc4ccc(OC(F)(F)F)cc4)c3C[C@H]2CN1C(=O)c1ccccc1,0.435,-0.328 (inactive),0.0026,-0.0108,0.861,1.96,0.32,-0.701,-0.0979,-0.484,-0.509,1.05,0.415,-0.276,-0.752,-0.685,0.559,-1.69,0.135,1.38 (inactive)
CCOC(=O)C[C@H]1[C@H](OC(=O)c2ccc(-c3ccccc3)cc2)[C@@H](NC(=O)c2ccc(-c3ccccc3)cc2)c2cc(OCCCO)ccc2N1C(=O)c1ccccc1,0.771,0.884 (inactive),0.0916,-0.129,0.277,0.895,0.331,1.32,-0.0105,1.06,0.0004,1.09,1.03,0.856,0.627,0.64,0.392,0.627,0.792,-0.339 (inactive)
